# SARS 3CLpro inh – SARS-CoV 3CLpro protease inhibition. P0C6X7. recombinant SARS-CoV 3CLpro, quenched FRET peptide cleavage. inhibition, % at 6 µM. 0.14% of 290,000 active; in the data active = inhibition above about 12%
# BoNT-A LC inh2 – blocks Botulinum neurotoxin A light chain protease; multiplex microsphere protease substrate cleavage, flow cytometry; 0.17% of 360,000 active; inhibition, % at 10 µM; note: plate controls were buffer without enzyme for full effect and enzyme alone for no effect
# Anthrax LF inh2 – inhibitors of Bacillus anthracis lethal factor protease. 0.12% of 360,000 active. multiplex microsphere protease cleavage assay, LF. inhibition, % at 10 µM. AID 588501; note: plate controls were buffer without enzyme for full effect and enzyme alone for no effect
# Autofluor counter – counter-screen for toxin protease inhibitors: compound fluorescence; compound autofluorescence counterscreen, microsphere flow cytometry; active compounds read high; fluorescence intensity (test concentration not listed); 3.1% of 360,000 active; AID 624483; in the data active = fluorescence intensity above about 16000; inconclusive = no clear call, values can overlap the other calls
# BoNT-F LC inh – inhibitors of Botulinum neurotoxin F light chain protease | Multiplex microsphere protease cleavage assay, flow cytometry | inhibition, % at 10 µM | 0.22% of 360,000 active | AID 588497; in the data active = inhibition above about 35%, passing the limit was not always enough; inconclusive = no clear call, values can overlap the other calls; note: plate controls were buffer without enzyme for full effect and enzyme alone for no effect
# BJeLR viability – kills HRASV12-expressing BJeLR cells; BJeLR (HRASV12) viability, CellTiter-Glo ATP luminescence, 48 h; inhibition, % (no concentration beside the values); 0.17% of 300,000 active; in the data active = inhibition above about 50%; inconclusive = no clear call, values can overlap the other calls
# Active calls of the source: *; ? = inconclusive; · = no result given; + = active, no number. Rows were chosen to be rich in hits. Some 3.6% of all compounds tested hit in one or more screens of this group. Cut-off read from the data, not from the text of the source, unless noted: active = inhibition above about 30%; inconclusive = no clear call, values can overlap the other calls; inactive = below that.
SMILES,SARS 3CLpro inh,BoNT-A LC inh2,Anthrax LF inh2,Autofluor counter,BoNT-F LC inh,BJeLR viability
CCCCc1nc(SCC(=O)Nc2cccc(Cl)c2)n[nH]1,3,2,-4,3971,-6,-3
CCc1cccc2c(C(=O)COC(=O)c3c(C)noc3C)c[nH]c12,5,-1,-2,8161,-17,-7
CC(C)(C)NC(=O)CN(C(=O)CCN1CCCc2ccccc21)C(C)(C)C,2,13,6,20626*,-6,6
Cc1ccc(CNC(=O)CCCn2nc(C)n3ccnc3c2=O)cc1,-6,0,-5,5683,-11,-10
O=C(NCc1ccc2c(c1)OCO2)c1ccc(CS(=O)(=O)c2cccc(C(F)(F)F)c2)o1,2,0,-8,9545,4,-7
Cc1ccc(NC(=O)NC2CCCCC2)cc1Cl,-2,5,1,21618*,4,·
Cc1ccc(C=Nc2ccccc2C(N)=O)s1,1,0,0,2547,1,24
CCN(CC)C(=O)Cn1nc(C)c2ccccc2c1=O,2,0,6,4998,6,0
CCC(=O)NCc1c(Cl)cccc1-n1cccc1,1,6,-11,19934*,10,-12
CCCN(CCC)C(=O)CC(c1ccccc1)c1ccc(C)cc1O (stereo unspecified),2,1,-1,22025*,2,-11
Cc1ccc(CNC(=O)C2CCN(c3nc(C)cc(C)n3)CC2)cc1,·,-1,-2,4195,-3,-1
Cc1cccc2cc(C(c3nnnn3C(C)(C)C)N3CCN(C(=O)c4ccco4)CC3)c(=O)[nH]c12 (stereo unspecified),-1,2,-3,5518,-2,2
CCOC(=O)C1CCCN(C(=O)CCCn2c(=O)c3cccn3c3cccnc32)C1 (stereo unspecified),-1,-5,-1,5293,0,4
Cc1ccc(C(O)c2ncc(-c3cccc4ccccc34)[nH]2)cc1F (stereo unspecified),·,0,-4,3754,-6,·
CC(=O)OCC(=O)C1(O)CCC2C3CCC4C(OC(C)=O)C(=O)CCC4(C)C3C(=O)CC21C (stereo unspecified),·,0,-7,4119,-7,·
COc1ccc(CCNC(=O)c2nonc2N)cc1OC,1,2,1,20897*,4,7
Fc1ccccc1/C=C1\CCCC2=C1Nc1nnnn1C2c1ccccc1F (stereo unspecified),6,0,1,22685*,1,4
COc1ccc2[nH]c3nc(SCC(=O)NNC(=O)c4ccc(OC)c(OC)c4)nnc3c2c1,5,1,-2,21437*,0,-9
Nc1ccc2nn(-c3ccccc3)nc2c1,1,0,-5,3129,-9,·
O=C(CCCn1c(SCC(=O)c2ccc(O)c(O)c2)nc2ccccc2c1=O)NCC1CCCO1 (stereo unspecified),0,0,2,23404*,-1,·
CN(Cc1ccccc1)C(=O)CN1C(=O)C2C3C=CC(C3)C2C1=O (stereo unspecified),0,-4,-2,21276*,-5,0
NC(=O)c1c(NC(=O)COC(=O)c2ccc(O)c(Cl)c2)sc2c1CCCC2,·,0,-4,3802,3,·
Cc1noc(NS(=O)(=O)c2ccc(NC(=O)C(F)(F)C(F)(F)C(F)(F)F)cc2)c1C,·,-1,?,4086,13,-13
Cc1nn(-c2ccccc2C(=O)O)c(=O)c2ccccc12,4,0,-3,22783*,-2,-2
CCOc1ccccc1CN1CCCC(CNC(=O)Cc2ccc(OC)cc2)C1 (stereo unspecified),-5,-3,-9,3154,?,2
CC(=O)NCCc1ccc(C(=O)CSc2nnc(C3CC3)n2C2CC2)cc1,·,0,4,8632,-8,·
CS(=O)(=O)N1CCN(C(=O)Cc2cccs2)CC1,3,?,-1,16441*,-2,-5
O=C(CC(C(=O)O)C1CCCO1)NCc1ccccc1 (stereo unspecified),2,1,-9,3812,?,1
CCn1cnc2cc(NCc3ccc(OC)cc3)ccc21,-3,-2,-2,23891*,-3,-11
CCOc1ccc(NC(=O)Nc2cc(C)ccc2F)cc1,1,1,-5,16132*,2,25
